# Rows were chosen to be rich in hits. Some 2.8% of all compounds tested hit in one or more screens of this group.
# N-glyco inh: increase of ERlucT glycosylation luciferase signal, primary screen, N-linked glycosylation inhibitor project, D54 ERlucT cells, luminescence, set 2 | reporter increase, % at 12.5 µM | 360,000 compounds, 0.23% hits | D54 ERlucT glycosylation luciferase reporter, 24 h; percent of 100 nM tunicamycin response;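 active = mean luciferase reporter signal, scaled so untreated is 0 and the glycosylation-blocking control 100, at or above a set limit in every replicate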;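 also: luciferase carries N-glycosylation sites so blocking glycosylation raises the light; 0% = median of neutral control wells and 100% = median of 100 nM tunicamycin wells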
# EBV LMP1 NFkB: EBV LMP1-driven NF-kappaB luciferase reporter inhibitors, primary screen, cell-based, luminescence, single point; LMP1-induced NF-kappaB luciferase reporter cells; inhibition, % at 12.5 µM; 350,000 compounds, 0.69% hits; in the data active = inhibition above about 41%;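 also: 0% = neutral control wells and 100% = reference inhibitor control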
# HIV Env fusion: inhibitors of HIV-1 Env-driven cell-cell fusion, primary screen, HeLa-JRFL effector, CEM21 target cells, luciferase; inhibition, % at 12.3 µM; 360,000 compounds, 1.1% hits; AID 651610, 2012;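 active = mean replicate inhibition score of at least 50 and every replicate individually at or above 50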;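 also: 0% = plate neutral controls and 100% = maraviroc near 300 nM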
# PAX8 inh HTS: inhibitors of PAX8-driven TPO luciferase reporter, primary screen, RMG-I cells, single concentration; SteadyGlo, 24 h; inhibition, % at 12.6 µM; 360,000 compounds, 1.2% hits; AID 652154, 2013;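 active = mean replicate inhibition at least 60% with every replicate also reaching 60%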;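 also: luciferase light reporting Pax8 driven TPO promoter activity; plate controls were median of neutral control wells for no effect and mitoxantrone controls for full effect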
# Shn3 inh set2: reduction of Shn3 3'UTR firefly luciferase signal, primary screen, Schnurri-3 inhibitor project, cell-based, Clone20 osteoblasts, set 2; Clone20 osteoblast Shn3 3'UTR firefly luciferase, 24 h; inhibition, % at 12.5 µM; 360,000 compounds, 0.52% hits;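 active = mean inhibition of at least 75% with every replicate also reaching 75%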;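 also: 0% = median of neutral control wells and 100% = pilot-screen positive control compound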
# * = called active by the depositor; x = no result shown; [ ] = dose if it differs, or a comment.
SMILES,N-glyco inh,EBV LMP1 NFkB,HIV Env fusion,PAX8 inh HTS,Shn3 inh set2
CCOC(=O)c1ccc(NC(=O)c2nc[nH]c2C(=O)NC)cc1,4.1,2.9,-0.8,-23.9,-16.5
COc1cccc(-c2ccc([C@H]3[C@@H](CO)N(C(=O)Cc4ccccc4)[C@H]3C#N)cc2)c1,x,x,22.7[16.7 µM],91.1*,x
CO[C@H]1CN(C)C(=O)c2ccc(NC(=O)Nc3cccc(F)c3)cc2OC[C@H](C)NC[C@H]1C,x,x,75.5*[16.7 µM],10.6,x
CC(C)NC(=O)N(C)C[C@H]1OCCCC[C@H](C)Oc2ccc(NS(=O)(=O)c3ccc(F)cc3)cc2C(=O)N([C@@H](C)CO)C[C@H]1C,x,x,-14.0[16.7 µM],-40.6,x
CCOC(=O)c1ccc(NC(=O)c2nc[nH]c2C(=O)NCCNC(=O)c2[nH]cnc2C(=O)Nc2ccc(C(=O)OCC)cc2)cc1,-0.3,4.0,81.9*,-12.8,88.4*
CO[C@@H]1CN(C)C(=O)c2cc(NC(=O)Nc3cccc(Cl)c3)ccc2OC[C@H](C)NC[C@@H]1C,x,x,-3.1[16.7 µM],10.2,x
COc1cccc(-c2ccc([C@H]3[C@@H](CO)N(C(=O)c4ccccn4)[C@H]3C#N)cc2)c1,x,x,-8.3[16.7 µM],83.4*,x
N#C[C@@H]1[C@@H](c2ccc(-c3ccccc3F)cc2)[C@@H](CO)N1C(=O)Cc1ccccc1,x,x,-1.3[16.7 µM],5.2,x
CO[C@H]1CN(C)C(=O)c2cc(NC(=O)C3CCOCC3)ccc2OC[C@@H](C)N(Cc2nccs2)C[C@@H]1C,x,x,x,-15.4,x
CO[C@H]1CN(C)C(=O)c2ccc(NC(=O)C3CC3)cc2OC[C@@H](C)N(C(C)=O)C[C@@H]1C,x,x,62.0*[16.7 µM],-5.5,x
N#C[C@H]1[C@@H](c2ccc(C#CCC3CCCC3)cc2)[C@@H](CO)N1C(=O)c1ccccn1,x,x,-3.5[16.7 µM],73.9*,x
CO[C@H]1CN(C)C(=O)c2ccc(NC(=O)Nc3cccc(F)c3)cc2OC[C@@H](C)N(C(C)=O)C[C@H]1C,x,x,64.7*[16.7 µM],x,x
COc1cccc(C#Cc2ccc([C@H]3[C@@H](C#N)N(C(=O)c4ccccn4)[C@@H]3CO)cc2)c1,x,x,x,76.0*,x
C[C@@H]1CN([C@@H](C)CO)C(=O)c2cc(C#C[C@@H](C)O)cnc2O[C@H]1CN(C)CC1CCCCC1,x,x,-2.2[16.7 µM],x,x
COc1cccc(S(=O)(=O)Nc2ccc3c(c2)C(=O)N(C)[C@H]2CC[C@@H](CC(=O)O)O[C@@H]2CO3)c1,x,x,11.3[16.7 µM],-11.3,x
CN1CCN(C(=O)C[C@@H]2CC[C@@H]3[C@H](COC[C@@H](O)CN3CC3CC3)O2)CC1,x,x,x,-7.4,x
CO[C@H]1CN(C)C(=O)c2ccc(NC(=O)C3CCC3)cc2OC[C@@H](C)N(CC2CCCCC2)C[C@@H]1C,x,x,58.4*[16.7 µM],28.5,x
CCc1cnc(N2[C@@H](C#N)[C@@H](c3ccc(C#CCC4CCCC4)cc3)[C@@H]2CO)s1,x,x,23.7[16.7 µM],73.2*,x
Cc1cccc(NC(=O)c2nc[nH]c2C(=O)NCCCCCCNC(=O)c2[nH]cnc2C(=O)Nc2cccc(C)c2)c1,3.7,-13.6,16.6,-5.2,-9.4
Cc1cccc(NC(=O)c2nc[nH]c2C(=O)NCCCCNC(=O)c2[nH]cnc2C(=O)Nc2cccc(C)c2)c1,12.5,-2.4,69.9*,4.3,4.4
COc1ccc(CN(C)C[C@@H]2OCCCC[C@H](C)Oc3ccc(N(C)C)cc3C(=O)N([C@H](C)CO)C[C@H]2C)cc1,x,x,6.8[16.7 µM],-9.1,x
COc1cccc(C#Cc2ccc([C@@H]3[C@@H](C#N)N(C(=O)c4ccccn4)[C@@H]3CO)cc2)c1,x,x,x,42.7,x
COc1ccc(-c2ccccc2C2=CC(=O)CC(C)(C)C2=O)cc1,2.5,-3.3,22.5,-9.8,10.2
CCCNC(=O)Nc1ccc2c(c1)C(=O)N(C)C[C@H](OC)[C@@H](C)CN(C(=O)c1ccccc1F)[C@@H](C)CO2,x,x,-8.3[16.7 µM],x,x
COc1ccccc1-c1ccccc1C1=CC(=O)CC(C)(C)C1=O,0.6,61.4*,-12.5,11.0,10.7
CO[C@@H]1CN(C)C(=O)c2ccc(NC(=O)C3CC3)cc2OC[C@@H](C)N(C(C)=O)C[C@@H]1C,x,x,10.0[16.7 µM],10.5,x
N#C[C@@H]1[C@H](c2ccc(-c3ccccc3F)cc2)[C@@H](CO)N1C(=O)Cc1ccccc1,x,x,57.6*[16.7 µM],103.0*,x
COc1ccc(NC(=O)N(C)C[C@@H]2Oc3ccc(NS(=O)(=O)c4ccc(OC)cc4)cc3CC(=O)N([C@@H](C)CO)C[C@H]2C)cc1,x,x,-46.5[16.7 µM],-0.2,x

# Source: PubChem (Broad Institute)
